# In ChEMBL document CHEMBL3988442, “University of Dundee, Small-Polar-MMV Screening Library” (2021):
# For some of these results: Measured potencies and affinities stand elsewhere.
# Legend:
# Set-up in all cases: scale not given: direction of the effect not stated beside the values
# [1] = target: Protein translocase subunit SecA (Escherichia coli (strain K12)) (UniProt P10408); assay: Assay to Identify E. coli SecA ATPase Inhibitors; assay type: functional; conditions: 30 µM
# [2] = target: T1, Ubiquitin-activating enzyme e1, putative (Leishmania donovani (strain BPK282A1)) (UniProt E9BSI1); assay: Leishmania donovani Ubiquitin Activating Enzyme (LdE1); assay type: functional; conditions: 30 µM
# T1 sequence (whole entry): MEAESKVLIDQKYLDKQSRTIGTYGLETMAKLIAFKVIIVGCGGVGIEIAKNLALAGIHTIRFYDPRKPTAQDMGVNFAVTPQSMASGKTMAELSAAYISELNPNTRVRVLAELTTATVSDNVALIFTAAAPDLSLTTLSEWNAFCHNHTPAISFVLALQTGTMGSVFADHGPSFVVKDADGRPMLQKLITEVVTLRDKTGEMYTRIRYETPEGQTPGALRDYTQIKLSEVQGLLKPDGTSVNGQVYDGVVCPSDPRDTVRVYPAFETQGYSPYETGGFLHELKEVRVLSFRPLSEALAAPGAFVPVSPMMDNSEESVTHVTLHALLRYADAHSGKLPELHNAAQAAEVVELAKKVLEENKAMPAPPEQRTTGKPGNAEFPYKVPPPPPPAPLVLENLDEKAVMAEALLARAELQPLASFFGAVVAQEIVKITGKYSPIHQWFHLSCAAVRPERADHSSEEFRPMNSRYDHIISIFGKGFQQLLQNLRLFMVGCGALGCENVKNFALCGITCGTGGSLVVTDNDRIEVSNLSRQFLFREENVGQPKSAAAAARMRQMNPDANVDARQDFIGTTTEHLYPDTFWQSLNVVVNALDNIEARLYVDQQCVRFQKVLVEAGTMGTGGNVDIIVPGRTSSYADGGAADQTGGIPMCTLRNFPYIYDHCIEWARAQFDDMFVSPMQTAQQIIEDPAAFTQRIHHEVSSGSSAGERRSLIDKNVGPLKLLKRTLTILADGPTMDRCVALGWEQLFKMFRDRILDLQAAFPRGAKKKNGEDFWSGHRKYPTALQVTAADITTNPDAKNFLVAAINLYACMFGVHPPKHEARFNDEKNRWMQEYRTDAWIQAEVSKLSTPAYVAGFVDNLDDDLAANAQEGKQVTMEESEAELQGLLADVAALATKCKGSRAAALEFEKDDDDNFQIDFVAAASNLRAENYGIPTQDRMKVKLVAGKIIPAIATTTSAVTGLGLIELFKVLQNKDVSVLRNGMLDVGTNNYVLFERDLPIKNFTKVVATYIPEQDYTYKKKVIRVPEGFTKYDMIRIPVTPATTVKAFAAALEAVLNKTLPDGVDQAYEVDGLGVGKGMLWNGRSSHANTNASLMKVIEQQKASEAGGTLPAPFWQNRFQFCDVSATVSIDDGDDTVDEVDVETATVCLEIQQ
# [3] = target: AMP-activated protein kinase, AMPK (Homo sapiens) (UniProt P54646+O43741+P54619+Q9UGJ0+Q9Y478+Q13131+Q9UGI9); assay: AMP-dependent Kinase enzyme assay. An in vitro enzyme assay that detects ADP turnover that is directly proportional to AMPK activity. This uses naive AMPK that is activated during the assay with MK-8722; assay type: functional; conditions: 30 µM
# [4] = target: Sialic acid-binding Ig-like lectin 9 (Homo sapiens) (UniProt Q9Y336); assay: Hs-Siglec9 ALPHAscreen SOP 20170721; conditions: 10 µM
# Chain of Sialic acid-binding Ig-like lectin 9 (Homo sapiens) (Q9Y336 whole entry): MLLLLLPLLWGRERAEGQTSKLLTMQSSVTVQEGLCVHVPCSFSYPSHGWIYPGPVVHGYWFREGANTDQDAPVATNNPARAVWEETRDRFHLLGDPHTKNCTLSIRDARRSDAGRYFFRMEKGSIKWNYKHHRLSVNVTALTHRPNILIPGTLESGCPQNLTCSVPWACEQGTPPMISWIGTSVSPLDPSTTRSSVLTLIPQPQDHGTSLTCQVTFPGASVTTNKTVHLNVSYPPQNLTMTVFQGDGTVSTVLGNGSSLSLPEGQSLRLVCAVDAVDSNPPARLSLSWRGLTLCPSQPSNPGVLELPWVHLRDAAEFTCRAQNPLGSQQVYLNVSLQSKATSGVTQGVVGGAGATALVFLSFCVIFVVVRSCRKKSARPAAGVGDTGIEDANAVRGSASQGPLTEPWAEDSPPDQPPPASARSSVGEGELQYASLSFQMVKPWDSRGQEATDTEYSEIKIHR
# [5] = system: Trypanosoma cruzi; assay: Trypanosoma cruzi phosphomannomutase and mannose-1-phosphate guanylyltransferase assay; assay type: functional; conditions: 10 µM
# [6] = target: T2, Arginase-2, mitochondrial (Homo sapiens) (UniProt P78540); assay: in vitro enzyme assay to detect the production of urea directly proportional to the activity of Arginase II; assay type: functional; conditions: 33.3 µM; note: in the data most compounds retested in dose-response had high values
# T2 sequence (whole entry): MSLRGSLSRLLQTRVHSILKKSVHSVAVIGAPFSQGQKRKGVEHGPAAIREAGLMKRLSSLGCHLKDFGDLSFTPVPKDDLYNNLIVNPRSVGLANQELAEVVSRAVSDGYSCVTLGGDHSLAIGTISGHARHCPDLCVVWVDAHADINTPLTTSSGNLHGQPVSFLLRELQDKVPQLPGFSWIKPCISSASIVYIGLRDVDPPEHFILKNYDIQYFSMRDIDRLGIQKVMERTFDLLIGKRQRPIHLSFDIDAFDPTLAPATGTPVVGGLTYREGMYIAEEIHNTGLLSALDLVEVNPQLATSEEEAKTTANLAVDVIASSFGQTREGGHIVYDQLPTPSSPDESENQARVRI
# [7] = target: T3, Proteasome subunit beta (Trypanosoma cruzi) (UniProt O96673); assay: Trypanosoma cruzi proteasome chymotrypsin-like activity (TcProtChymo) assay.; note: in the data most compounds retested in dose-response had high values; assay type: functional; conditions: 9.37 µM
# T3 sequence (whole entry): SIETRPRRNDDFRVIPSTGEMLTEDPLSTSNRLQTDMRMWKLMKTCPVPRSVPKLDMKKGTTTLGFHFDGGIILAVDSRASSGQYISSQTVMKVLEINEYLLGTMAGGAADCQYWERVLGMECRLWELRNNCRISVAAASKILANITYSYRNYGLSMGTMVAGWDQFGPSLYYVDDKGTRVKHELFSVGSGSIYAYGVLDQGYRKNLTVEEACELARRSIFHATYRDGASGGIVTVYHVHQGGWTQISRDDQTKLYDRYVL
# [8] = species: Homo sapiens; assay: To identify inhibition of the IFN signalling (Jak-Stat) pathway via expression of an eGFP reporter gene under the control of an IFN-stimulated response element (ISRE) containing MxA promoter.; assay type: functional; conditions: 30 µM
# [9] = target: T4, Tyrosyl-tRNA synthetase, putative (Trypanosoma cruzi (strain CL Brener)) (UniProt Q4DSP6); assay: Trypanosoma cruzi tyrosyl tRNA synthetase (TcYRS) _High Tyrosine SOP; assay type: functional; conditions: 30 µM; note: in the data most compounds retested in dose-response had high values
# T4 sequence (whole entry): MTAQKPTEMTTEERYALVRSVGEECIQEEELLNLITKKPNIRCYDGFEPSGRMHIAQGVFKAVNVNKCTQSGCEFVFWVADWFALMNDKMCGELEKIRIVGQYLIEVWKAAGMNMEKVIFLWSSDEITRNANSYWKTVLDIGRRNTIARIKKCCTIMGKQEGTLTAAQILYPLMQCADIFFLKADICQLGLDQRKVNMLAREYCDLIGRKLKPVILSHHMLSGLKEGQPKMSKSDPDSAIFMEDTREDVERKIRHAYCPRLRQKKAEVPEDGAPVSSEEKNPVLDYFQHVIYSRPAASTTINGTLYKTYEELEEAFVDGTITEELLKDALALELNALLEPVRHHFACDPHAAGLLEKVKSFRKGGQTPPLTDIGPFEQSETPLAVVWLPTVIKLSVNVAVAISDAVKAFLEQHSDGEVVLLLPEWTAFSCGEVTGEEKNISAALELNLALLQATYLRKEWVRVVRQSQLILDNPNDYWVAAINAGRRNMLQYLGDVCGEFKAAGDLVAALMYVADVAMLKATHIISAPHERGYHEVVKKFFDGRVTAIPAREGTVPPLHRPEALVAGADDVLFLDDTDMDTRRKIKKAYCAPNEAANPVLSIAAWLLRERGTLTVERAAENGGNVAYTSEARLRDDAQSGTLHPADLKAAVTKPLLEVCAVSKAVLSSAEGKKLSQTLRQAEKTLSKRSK
# [10] = target: T4, Tyrosyl-tRNA synthetase, putative (Trypanosoma cruzi (strain CL Brener)); assay: Trypanosoma cruzi tyrosyl tRNA synthetase (TcYRS) SOP; assay type: functional; conditions: 30 µM
# [11] = target: Chromo domain-containing protein 1 (Saccharomyces cerevisiae (strain ATCC 204508 / S288c) (Baker's yeast)) (UniProt P32657); assay: ScCHD-1 Enzyme Inhibition Assay; assay type: functional; conditions: 30 µM; note: in the data most compounds retested in dose-response had high values
# Chain of Chromo domain-containing protein 1 (Saccharomyces cerevisiae (strain ATCC 204508 / S288c) (Baker's yeast)) (P32657 whole entry, the tested form may be a part): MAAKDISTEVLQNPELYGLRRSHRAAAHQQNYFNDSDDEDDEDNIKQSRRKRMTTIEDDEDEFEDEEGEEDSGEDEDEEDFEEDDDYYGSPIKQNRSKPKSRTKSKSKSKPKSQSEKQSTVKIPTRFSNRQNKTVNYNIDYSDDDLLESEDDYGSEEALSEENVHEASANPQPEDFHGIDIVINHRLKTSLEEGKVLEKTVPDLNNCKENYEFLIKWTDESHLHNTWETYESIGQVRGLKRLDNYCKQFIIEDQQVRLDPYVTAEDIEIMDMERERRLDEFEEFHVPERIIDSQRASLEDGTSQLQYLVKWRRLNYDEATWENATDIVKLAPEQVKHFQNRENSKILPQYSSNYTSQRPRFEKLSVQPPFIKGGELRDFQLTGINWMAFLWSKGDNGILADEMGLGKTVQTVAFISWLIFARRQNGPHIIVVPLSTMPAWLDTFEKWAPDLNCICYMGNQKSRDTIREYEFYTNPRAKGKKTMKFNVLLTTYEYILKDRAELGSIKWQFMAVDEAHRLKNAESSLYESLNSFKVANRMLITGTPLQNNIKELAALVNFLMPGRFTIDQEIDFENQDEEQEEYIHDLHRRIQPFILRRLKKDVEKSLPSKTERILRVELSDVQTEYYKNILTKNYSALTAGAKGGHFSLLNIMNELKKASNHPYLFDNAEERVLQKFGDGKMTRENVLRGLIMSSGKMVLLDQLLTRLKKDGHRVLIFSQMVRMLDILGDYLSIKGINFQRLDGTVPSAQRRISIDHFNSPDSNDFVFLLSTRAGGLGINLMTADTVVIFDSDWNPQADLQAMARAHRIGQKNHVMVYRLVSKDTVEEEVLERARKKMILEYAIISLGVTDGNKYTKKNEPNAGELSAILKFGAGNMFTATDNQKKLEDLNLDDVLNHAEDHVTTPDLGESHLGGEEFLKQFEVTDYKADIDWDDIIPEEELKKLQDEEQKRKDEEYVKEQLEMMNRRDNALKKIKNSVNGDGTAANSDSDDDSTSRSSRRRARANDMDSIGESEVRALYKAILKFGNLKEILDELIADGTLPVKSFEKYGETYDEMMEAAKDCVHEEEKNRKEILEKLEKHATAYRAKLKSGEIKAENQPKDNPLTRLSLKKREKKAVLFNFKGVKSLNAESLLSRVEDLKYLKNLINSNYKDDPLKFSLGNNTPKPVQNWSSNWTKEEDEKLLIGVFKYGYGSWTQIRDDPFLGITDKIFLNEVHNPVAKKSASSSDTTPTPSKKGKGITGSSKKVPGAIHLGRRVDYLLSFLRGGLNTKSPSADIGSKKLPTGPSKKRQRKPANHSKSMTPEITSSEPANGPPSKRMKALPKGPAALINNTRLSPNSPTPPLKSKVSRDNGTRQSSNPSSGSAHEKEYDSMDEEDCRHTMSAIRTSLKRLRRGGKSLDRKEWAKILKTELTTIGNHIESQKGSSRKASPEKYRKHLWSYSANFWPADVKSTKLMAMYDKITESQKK
# Chain of Protein translocase subunit SecA (Escherichia coli (strain K12)) (P10408 whole entry): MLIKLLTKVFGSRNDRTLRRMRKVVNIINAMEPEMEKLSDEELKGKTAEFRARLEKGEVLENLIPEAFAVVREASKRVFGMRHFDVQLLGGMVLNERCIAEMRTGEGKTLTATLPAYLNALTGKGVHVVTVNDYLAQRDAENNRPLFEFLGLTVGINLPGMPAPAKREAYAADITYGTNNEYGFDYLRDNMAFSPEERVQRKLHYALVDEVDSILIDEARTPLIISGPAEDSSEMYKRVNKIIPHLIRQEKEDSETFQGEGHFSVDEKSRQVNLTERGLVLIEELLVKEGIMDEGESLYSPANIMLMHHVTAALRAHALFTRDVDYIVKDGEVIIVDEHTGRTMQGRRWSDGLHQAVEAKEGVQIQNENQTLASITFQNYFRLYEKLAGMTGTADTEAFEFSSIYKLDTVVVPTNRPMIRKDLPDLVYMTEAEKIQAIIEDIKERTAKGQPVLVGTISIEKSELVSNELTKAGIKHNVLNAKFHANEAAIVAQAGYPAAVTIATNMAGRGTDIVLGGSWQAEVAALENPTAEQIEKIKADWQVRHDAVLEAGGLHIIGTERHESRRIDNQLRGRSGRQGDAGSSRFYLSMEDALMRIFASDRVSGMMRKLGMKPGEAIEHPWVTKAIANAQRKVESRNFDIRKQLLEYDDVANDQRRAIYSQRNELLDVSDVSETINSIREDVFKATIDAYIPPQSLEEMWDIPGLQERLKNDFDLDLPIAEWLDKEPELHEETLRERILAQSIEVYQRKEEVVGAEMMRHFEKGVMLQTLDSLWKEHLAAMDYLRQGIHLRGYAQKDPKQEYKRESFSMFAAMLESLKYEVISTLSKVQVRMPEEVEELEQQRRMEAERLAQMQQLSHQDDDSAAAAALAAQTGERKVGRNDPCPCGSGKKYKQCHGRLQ
Compound,Percent Effect [1] [%],Percent Effect [2] [%],Percent Effect [3] [%],Percent Effect [4] [%],Percent Effect [5] [%],Percent Effect [6] [%],Percent Effect [7] [%],Percent Effect [8] [%],Percent Effect [9] [%],Percent Effect [10] [%],Percent Effect [11] [%]
O=C(c1ccc[nH]1)N1CCCC2(CCN(c3ccsc3)C2=O)C1 (stereo not drawn),-0.928,-2.6,11.3,3.88,-3.06,-5.81,1.57,4.99,-3.17,-3.85,-1.57
COCCO[C@@H]1CCN(C(=O)c2ccc(C)o2)[C@@H]1Cc1cccnc1,-5.36,0,9.87,-4.82,-3.91,4.17,8.03,2.29,5.94,8.54,-1.12
Cn1ccnc1CN1CC[C@@H](NS(C)(=O)=O)[C@@H]1Cc1cccnc1,-2.5,8.11,-0.0396,-7.99,-6.35,-2.23,18.6,11.3,2.16,10.3,-5.81
COc1ccc(NC(=O)CNc2cccc3c2CCCC3)c(OC)c1,-6.64,-2.7,-0.0771,0.268,-5.57,-3.23,6.95,-3.03,-6.45,-11.1,-3.27
COc1c(C(=O)NCc2cccnc2)nnn1Cc1ccc(C)cc1,-1.69,1.33,1.61,3.68,-4.13,1.23,4.25,5.48,1.06,2.56,0.167
CC(C)NC(=O)COc1nc(C(C)C)no1,-4.66,-2.7,-12.4,41.5,9.07,16.2,4.48,6.57,-0.529,9.76,-4.43
CN(C)CCn1c(=O)oc2ccc(NC(=O)C3CCCO3)cc21 (stereo not drawn),-6.72,5.33,-5.94,4.64,-1.85,1.56,6.8,5.49,8.2,11.1,-5.1
CC1CCN(CCNC(=O)c2ccccc2N2CCOCC2)CC1,0.622,11,-2.96,1.48,-1.98,-2.79,24.1,5.31,13.5,16.1,-2.45
